# Rows were chosen to be rich in hits. Some 9.4% of all compounds tested hit in one or more screens of this group.
# SMN2 splice enh: increases expression of the SMN2 splice variant. HEK293 SMN2-luciferase splicing reporter, luminescence, 30-36 h. 2.8% of 210,000 active. Potency, µM (doses to about 46.1 µM), without a hit: at the top dose activity change, positive = activation, hits mostly activators; further: % of control where 0% means no effect; nearly all actives have a fitted effect of over 55% in size
#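 HEK293 cells carry an SMN2 […]–luciferase reporter in which exon 7 inclusion puts luciferase in frame. Cells were plated 10-12 h before compound addition, then incubated 30-36 h at 37C. ONE-Glo luminescence was read; sodium butyrate at 4.5 mM final served as control.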
# ELG1 genotox: genotoxicity induction in ELG1-luciferase HEK293T cells | AID 504466 | Potency, µM (series often up to 46 µM), for inactives: at the highest dose activity change, positive = activation, most hits filed as activators | HEK293T ELG1-luciferase reporter, luminescence, 16 h | 1.3% of 330,000 active; further: % of control where 0% means no effect; nearly all actives have a fitted effect of over 60% in size
#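 Luminescence read-out: rising ELG1-luciferase signal, reflecting elevated ELG1 protein under genetic stress, flags genotoxic compounds. Cells were treated for 16 hr at 37 °C before ONE-Glo detection.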
# Rab9 promoter act: activates the Rab9 promoter. Huh7 Rab9 promoter-luciferase reporter, luminescence, 24 h. Potency, µM (series often up to 9.22 µM), inactives show at the top dose activation, negative = inhibition, hits mostly activators. 2.8% of 320,000 active; further: % of control where 0% means no effect; nearly all actives have a fitted effect of over 60% in size
#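 Cells were plated at 1500 per well in reduced-serum medium with 10% FBS and left 2 h. Compound in DMSO was then added for 24 h at 37 °C. Reporter signal was read by luminescence after 10 min with luciferase detection reagent.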
# FLuc modulator: inhibits or activates purified firefly luciferase, miR-21 counter-screen. AID 588342. purified FLuc, Km substrates, luminescence inhibition. P08659. 6.9% of 360,000 active. Potency, µM (doses to about 57.5 µM), for the others: at the top dose activity change, negative = inhibition, actives largely listed as inhibitors;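 further: plate controls were vehicle for no effect and reference inhibitor for full effect; nearly all actives have a fitted effect of over 55% in size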
# Target sequence (P08659 whole entry, looked up): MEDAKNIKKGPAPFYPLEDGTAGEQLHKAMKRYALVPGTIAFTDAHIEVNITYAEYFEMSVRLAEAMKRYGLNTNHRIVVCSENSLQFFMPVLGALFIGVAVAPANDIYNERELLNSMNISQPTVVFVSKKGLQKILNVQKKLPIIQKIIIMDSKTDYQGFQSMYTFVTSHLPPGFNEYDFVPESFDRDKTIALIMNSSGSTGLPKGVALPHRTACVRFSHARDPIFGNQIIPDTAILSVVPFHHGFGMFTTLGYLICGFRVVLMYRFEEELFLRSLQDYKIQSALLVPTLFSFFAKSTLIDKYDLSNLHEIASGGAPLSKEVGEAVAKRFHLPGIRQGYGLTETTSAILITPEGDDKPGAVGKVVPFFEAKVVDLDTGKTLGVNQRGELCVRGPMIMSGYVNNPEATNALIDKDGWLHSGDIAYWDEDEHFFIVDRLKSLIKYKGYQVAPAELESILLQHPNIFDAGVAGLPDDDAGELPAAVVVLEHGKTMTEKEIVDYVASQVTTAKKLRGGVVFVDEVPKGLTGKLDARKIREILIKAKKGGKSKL
#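 Biochemical qHTS of compounds, final roughly 60 µM downward over six points, against 10 nM purified firefly luciferase using Km concentrations of substrates (10 uM D-luciferin, 10 uM ATP) in Tris acetate pH 7.5 buffer; luminescence output.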
# NPC1 promoter act: activates the NPC1 promoter; Huh7 NPC1 promoter luciferase reporter, 24 h; 2.4% of 320,000 active; Potency, µM (top dose mostly 9.22 µM), inactives show top-dose activation, usual class: activators; further: % of control where 0% means no effect; nearly all actives have a fitted effect of over 60% in size
#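 Luminescence from an NPC1 promoter-driven luciferase reporter in stably transfected Huh7 cells was measured after 24 h compound treatment at 37 °C, followed by 10 min ambient incubation with luciferase detection reagent.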
# ELG1 DNA repair: blocks ELG1-dependent DNA repair in HEK293T cells; HEK293T ELG1-luciferase reporter, luminescence, 16 h; DNA damage induced by 5-fluorouridine; AID 504467; 2.3% of 330,000 active; Potency, µM (series often up to 46.1 µM), without a hit: top-dose activity change, negative = inhibition, usual class: inhibitors; further: on the % scale 0 is the no-effect control and ±100 the full control effect; nearly all actives have a fitted effect of over 55% in size
#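 Reporter activity after DNA damage by 5-fluorouridine is monitored. Compound-treated cells incubate 16 hr at 37 °C, then ONE-Glo is added for 30 min before luminescence reading.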
# The depositor's hits bear a star; u = inconclusive; x = not tested or not shown; [ ] = remark or other dose. The call rests on the fitted dose curve; in most records, active means well fitted curve in the direction sought with a large enough effect; inconclusive means small, poorly fitted or top-dose-only effect, or another doubt; inactive means no such curve, though single readings can be large; an effect the other way counts as inactive or inconclusive. Potency means the concentration at half of the fitted maximal effect.
SMILES,SMN2 splice enh,ELG1 genotox,Rab9 promoter act,FLuc modulator,NPC1 promoter act,ELG1 DNA repair
Cc1ccc(OCc2cc(C(=O)NCC3COCCO3)no2)cc1C (stereo not given),x,18%,x,u,1%,8%
OC[C@H](CCc1c[nH]c2ccccc12)c1c[nH]c2ccccc12,-24%[9.22 µM],x,x,x,x,x
CC1Cc2ccccc2N1C(=O)C1CCCN(S(=O)(=O)c2cccc3cccnc23)C1 (stereo not given),-7%,-9%,-8%,1%,1%,21µM*
Cc1sc2ncnc(SCC(=O)c3ccc4c(c3)OCCO4)c2c1-c1ccccc1,-45%,-7%,-2%,1%,-4%,10µM*
CN(C)CCNC(=O)c1ccc2nc(Cc3ccccc3)oc2c1,x,x,x,-6%,x,x
COc1ccc2nc3sc(C(=O)Nc4cc(Cl)c(OC)cc4OC)cc3cc2c1,1%,x,x,-10%,x,x
COc1ccccc1NC(=O)c1ccccc1NS(C)(=O)=O,-6%,-6%,-6%[1.84 µM],1%,-1%,5%
CCNC(=O)COc1ccc(Br)cc1Cl,10%,u,30%,u,26%,u
CCCc1cc(=O)oc2cc(C)c3c(-c4ccccc4)coc3c12,-3%,x,x,u,x,x
COc1ccccc1N(CC(=O)Nc1ccc2c(c1)OCO2)S(=O)(=O)c1ccc(C)cc1,12%,x,x,-19%,x,x
COc1ccc(OC)c(NC(=O)C2=C(C)C(=O)OC23CCN(C(C)C)CC3)c1,x,x,x,-1%,x,x
CN(C)CC(CN(C)C)c1ccccn1,-4%[9.22 µM],x,x,x,x,x
CCOc1cc(C2NN=C(c3ccccc3)S2)ccc1OCc1ccc(F)cc1 (stereo not given),13µM*,8.2µM*,3.2µM*,6µM*,u,u
c1ccc2c(c1)Cc1cc3cc4c(cc3nc1-2)OCO4,0.5µM*,x,x,x,x,x
Cc1cc(C)cc(NC(=O)N2CCC(CN3CCc4ccccc4C3)CC2)c1,x,x,x,-3%,x,x
Cc1cc(Cl)ccc1OCc1nc(-c2ccc(O)cc2)n[nH]1,10%,-2%,0%,11µM*,-3%,23%
O=C(CN1C(=O)/C(=C/c2ccc(C(F)(F)F)cc2)Sc2ccccc21)NCCCN1CCOCC1,x,1%[9.26 µM],-1%,u,-4%,u
CCOC(=O)c1ccc(NC(=O)c2nn(C)c3c2COc2ccccc2-3)cc1,x,x,x,-1%,x,x
CS(=O)(=O)c1ccc2nc(NC(=O)c3ccccc3Cl)sc2c1,x,11%,21%,17µM*,20%,16%
Cc1ccc(Nc2nc(-c3sc(NC(=O)c4ccco4)nc3C)cs2)cc1,-61%,-2%,3%,17µM*,7%,10µM*
Cc1cc(/C=C(\C#N)C(=O)Nc2ccccc2)c(C)n1-c1ccc(C(=O)O)cc1,x,-4%,0%,-5%,3%,-8%
Cc1nn2c(=O)cc(COC(=O)c3c(F)cccc3Cl)nc2s1,x,u,4µM*,u,4µM*,u
Cc1nc(-c2ccc(NC(=O)c3ccco3)cc2)cs1,x,0.21µM*,u,0.067µM*,u,u
O=C(Nc1ccc(NC(=O)c2ccco2)c(Cl)c1)c1ccc2c(c1)OCCO2,x,11%,4µM*,0.48µM*,u,u
COc1ccc(OC)c(NC(=O)c2cnn(-c3ccccc3)c2C)c1,x,-3%,7%,u,16%,4%
SMILES,SMN2 splice enh,ELG1 genotox,Rab9 promoter act,FLuc modulator,NPC1 promoter act,ELG1 DNA repair
CN(C)Cc1ccccc1-c1nccc(NCc2cccs2)n1,-1%,x,x,x,x,x
Cc1ccc(/C=N/NC(=O)NC2CCCCC2)o1,-6%,8%,20%,-20%,8%,u
O=C1N=C(N2CCOCC2)S/C1=C1\C(=O)N(Cc2ccccc2)c2ccc(Br)cc21,-5%,12%,15%,u,11%,1%
CCc1ccc(NC(=O)c2ccc3c(O)c(S(=O)(=O)c4ccc(Cl)cc4)c(=O)[nH]c3c2)cc1,x,x,x,7.6µM*,x,x
Cc1cccc(NC(=O)c2cnc3scc(C)n3c2=O)c1,13µM*,16%,3.2µM*,8.5µM*,3.2µM*,u
COc1cc(C(C(=O)NC2CCCCC2)N(Cc2cccs2)C(=O)Cc2c[nH]c3ccccc23)cc(OC)c1OC (stereo not given),-31%,-11%,-1%,2%,-5%,15µM*
O=C1c2ccccc2S(=O)(=O)N1Cc1ccccc1[N+](=O)[O-],x,-1%,0%,0%,8%,0%
CCOC(=O)c1cnc2c(Cl)cc(Cl)cc2c1NCCOCCO,2%,-4%,-6%,0%,-1%,18µM*
Cn1c(=O)c2c(nc(C(=N)SCC(=O)O)n2C)n(C)c1=O,-2%[9.22 µM],x,x,x,x,x
COC(=O)c1ccc(-n2c(C)cc(-c3csc(NC(=O)c4ccc(S(=O)(=O)N(C)C)cc4)n3)c2C)cc1,-63%,-8%,-22%,1%,-12%,13µM*
Cc1ccsc1/C=C/C(=O)O,16%,1%,1%,0%,-2%,2%
Cc1csc(SCc2nnc(-c3ccc(Cl)cc3)o2)n1,u,10µM*,2.8µM*,7.6µM*,2.8µM*,u
COc1ccc(OCC(=O)Nc2ccccc2C(=O)OCc2cc(=O)n3nc(C)sc3n2)cc1,x,x,x,-15%,x,x
O=C(Nc1ccc(F)cc1F)c1csc(-c2cccs2)n1,u,-5%,u,6.7µM*,0%,u
Cc1ccc(S(=O)(=O)NC(=O)Nc2ccc(N(C)C)cc2)cc1,x,u,u,24µM*,5%,u
COc1cc(/C=N/Nc2ccccc2[N+](=O)[O-])ccc1OC(=O)c1ccccc1F,6.3µM*,2.6µM*,3.2µM*,9.5µM*,4µM*,u
CC1=NN(c2cccc(F)c2)C(=O)/C1=C/c1ccc(N(C)C)cc1,x,-3%,6%,5.4µM*,11%,-8%
Cc1ccc(NC(=O)c2nc[nH]c2C(=O)NCCCNC(=O)c2[nH]cnc2C(=O)Nc2ccc(C)cc2)cc1,x,-4%,x,x,x,5.2µM*
O=c1oc(-c2cc3ccccc3o2)nc2sc3c(c12)CCCC3,u,14%,u,2.4µM*,u,u
S=C(Nc1ccccn1)c1ccccn1,20µM*,13µM*,2.5µM*,7.6µM*,2.8µM*,u
O=S(=O)(c1ccc(-c2csc(-c3cccnc3)n2)cc1)N1CCCCC1,-14%,-8%,-3%,-8%,-8%,23µM*
COc1ccccc1CCC(=O)OCc1csc(CC(=O)Nc2ccccc2C)n1,x,-4%,-1%,-6%,3%,-1%
O=C(COc1ccccc1)NNC1=NS(=O)(=O)c2ccccc21,-5%,4%,17%,24µM*,-2%,22%

# From PubChem BioAssay
